Measurements as given in PubChem BioAssay (NCI).
This is part of a sample that, as a whole, favours compounds with a hit. Of some 83,000 tested, about 20% had one in any assay.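 Cells were grown in 96-well plates and exposed to the test compound at a single concentration for 48 hours; results are reported as percent growth, with values below 10 considered active.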 Activity calls are given as the source filed them.

Tests used:
Experiment in all cases: NCI-60 one-dose screen, 48 h (100 = growth as untreated, 0 = no growth, -100 = all killed)
Details in all cases: 10 µM unless noted
NCI/ADR-RES ovarian = test system: NCI/ADR-RES ovarian
T-47D breast = test system: T-47D breast
BT-549 breast = test system: BT-549 breast
MDA-MB-435 melanoma = test system: MDA-MB-435 melanoma
SW-620 colon = test system: SW-620 colon
MCF7 breast = test system: MCF7 breast
HCT-116 colon = test system: HCT-116 colon
HCC-2998 colon = test system: HCC-2998 colon
KM12 colon = test system: KM12 colon

Measured: growth

CCOC(=S)S[C@H]1C[C@@H]2[C@H](CC[C@]3(C)C(=O)CC[C@@H]23)[C@@]2(C)CCC(=O)C=C12
inactive: NCI/ADR-RES ovarian 102% | T-47D breast 108% | BT-549 breast 105% | MDA-MB-435 melanoma 101% | SW-620 colon 105% | MCF7 breast 90.6% | HCT-116 colon 104% | HCC-2998 colon 106% | KM12 colon 101%

CC(=O)O[C@H](C[C@H](C(C)C)N(C)C(=O)[C@@H](NC(=O)[C@H]1CCCCN1C)C(C)C)c1nc(C(=O)N[C@@H](Cc2ccccc2)C[C@H](C)C(=O)O)c(C(C)C)s1
active: NCI/ADR-RES ovarian 0.688% | BT-549 breast -23.3% | MDA-MB-435 melanoma -42% | HCT-116 colon 3.68% | HCC-2998 colon -2.79% | KM12 colon 4.51%
inactive: T-47D breast 44% | SW-620 colon 27.3% | MCF7 breast 15.1%

O=C(CCCC1CCCCC1)OCC(Cl)(Cl)Cl
inactive: NCI/ADR-RES ovarian 102% | T-47D breast 101% | BT-549 breast 117% | MDA-MB-435 melanoma 111% | SW-620 colon 107% | MCF7 breast 95.5% | HCT-116 colon 103% | HCC-2998 colon 88.4% | KM12 colon 105%

O=C1NC(=O)C(=Cc2cn(C(=O)c3ccccc3)c3ccccc23)C(=O)N1
inactive: NCI/ADR-RES ovarian 97.1% | T-47D breast 95.2% | BT-549 breast 105% | MDA-MB-435 melanoma 105% | SW-620 colon 93.7% | MCF7 breast 89.4% | HCT-116 colon 102% | HCC-2998 colon 93.4% | KM12 colon 108%

Cc1ccc(S(=O)(=O)F)cc1C(=O)O
inactive: NCI/ADR-RES ovarian 105% | T-47D breast 91.6% | BT-549 breast 111% | MDA-MB-435 melanoma 86.9% | SW-620 colon 109% | MCF7 breast 111% | HCT-116 colon 111% | HCC-2998 colon 108% | KM12 colon 109%

Clc1ccc(CSC(Cn2ccnc2)c2ccc(Cl)cc2Cl)cc1 (stereo not drawn)
inactive: NCI/ADR-RES ovarian 14.1% | T-47D breast 29.5% | MDA-MB-435 melanoma 31.4% | SW-620 colon 29.2% | MCF7 breast 20.9% | HCC-2998 colon 36.1% | KM12 colon 16.1%
active: BT-549 breast 4.34% | HCT-116 colon 7.38%

COc1cc(/C=C/[N+](=O)[O-])cc(OC)c1
active: T-47D breast -1.67% | BT-549 breast -49.7% | MDA-MB-435 melanoma -46.4% | SW-620 colon -10.5% | MCF7 breast -59.1% | HCT-116 colon -68.3% | HCC-2998 colon -79.7% | KM12 colon -23.7%
inactive: NCI/ADR-RES ovarian 11.3%

CN(C)CC(C(=O)Cc1ccccc1)c1ccccc1 (stereo not drawn)
inactive: NCI/ADR-RES ovarian 76.5% | BT-549 breast 76.3% | MDA-MB-435 melanoma 26.8% | SW-620 colon 20.6% | HCC-2998 colon 116%
active: T-47D breast -37.8% | MCF7 breast 1.13% | HCT-116 colon 2.48% | KM12 colon -1.54%

CCOC(=O)N[C@H]1CCc2c(Br)c(OC)c(OC)c(OC)c2-c2ccc(SC)c(=O)cc21
active: BT-549 breast 3.55% | MDA-MB-435 melanoma -54.2% | HCT-116 colon -5.72% | KM12 colon -8.71%
inactive: NCI/ADR-RES ovarian 11.8% | T-47D breast 42.6% | SW-620 colon 16.7% | MCF7 breast 10.8% | HCC-2998 colon 14.6%

COc1cc(C=Nc2cccc(C(=O)O)c2)ccc1N(CCCl)CCCl
inactive: NCI/ADR-RES ovarian 103% | T-47D breast 96.3% | BT-549 breast 103% | MDA-MB-435 melanoma 91.5% | SW-620 colon 90.4% | MCF7 breast 95.2% | HCT-116 colon 104% | HCC-2998 colon 74.4% | KM12 colon 57.3%

c1cc2c(c3c1CCNC3)OCO2
inactive: NCI/ADR-RES ovarian 101% | T-47D breast 90.4% | BT-549 breast 97.4% | MDA-MB-435 melanoma 106% | SW-620 colon 112% | MCF7 breast 92.7% | HCT-116 colon 99% | HCC-2998 colon 102% | KM12 colon 106%

N#Cc1c(Br)n(C2OC(CO)C(O)C2O)c2ncnc(N)c12 (stereo not drawn)
inactive: NCI/ADR-RES ovarian 52.9% | BT-549 breast 73.5% | MDA-MB-435 melanoma 51.4% | SW-620 colon 30.5% | HCT-116 colon 40.3% | HCC-2998 colon 83.7% | KM12 colon 34%
active: T-47D breast 9.15% | MCF7 breast 3.47%

COC(=O)[C@H](Cc1c[nH]c2ccccc12)NC(=O)[C@@H](OC)[C@@H]1Cc2cc3cc(OC4CC(OC5CC(O)C(O)C(C)O5)C(O)C(C)O4)c(C)c(O)c3c(O)c2C(=O)[C@H]1OC1CC(OC2CC(OC3CC(C)(O)C(O)C(C)O3)C(O)C(C)O2)C(O)C(C)O1 (stereo partly drawn)
inactive: NCI/ADR-RES ovarian 76.7%
active: T-47D breast 8.07% | BT-549 breast -53.4% | MDA-MB-435 melanoma -71.9% | SW-620 colon 6.98% | MCF7 breast 5.98% | HCT-116 colon 3.71% | HCC-2998 colon -46.8% | KM12 colon 0.363%

CCOc1ccccc1C(=O)OCC(Cl)(Cl)Cl
inactive: NCI/ADR-RES ovarian 108% | T-47D breast 90.6% | BT-549 breast 106% | MDA-MB-435 melanoma 107% | SW-620 colon 110% | MCF7 breast 99.4% | HCT-116 colon 105% | HCC-2998 colon 101% | KM12 colon 101%

CN(C)C(=O)Oc1ccc(Br)cc1
inactive: NCI/ADR-RES ovarian 106% | T-47D breast 92.4% | BT-549 breast 103% | MDA-MB-435 melanoma 104% | SW-620 colon 109% | MCF7 breast 88.7% | HCT-116 colon 103% | HCC-2998 colon 108% | KM12 colon 101%

COc1cc2c(cc1OCCCn1c(-c3ccccn3)nc3ccccc31)N=C[C@@H]1CCCN1C2=O
active: NCI/ADR-RES ovarian 3.97% | BT-549 breast -17.1% | MDA-MB-435 melanoma -23.6% | SW-620 colon 0.272% | MCF7 breast 1.32% | HCT-116 colon -14.4% | HCC-2998 colon 2.04% | KM12 colon -31.7%
inactive: T-47D breast 35.4%

COC(=O)[C@@]1(O)C[C@H]2O[C@]1(C)n1c3ccccc3c3c4c(c5c6ccccc6n2c5c31)C(=O)NC4
active: NCI/ADR-RES ovarian -40.2% | T-47D breast -37.4% | BT-549 breast -73.9% | MDA-MB-435 melanoma -90.2% | SW-620 colon -19.7% | MCF7 breast -40.7% | HCT-116 colon -4.08% | HCC-2998 colon -53.4% | KM12 colon -13.9%

[Cl][Hg][c]1cc(Br)cc(Br)c1
inactive: NCI/ADR-RES ovarian 81.1% | T-47D breast 27.5% | BT-549 breast 48% | MDA-MB-435 melanoma 58.2% | SW-620 colon 29% | MCF7 breast 15.1% | HCT-116 colon 64% | HCC-2998 colon 85.4% | KM12 colon 70.4%

O=C(Nc1ccc([As]=[As]c2ccc(NC(=O)c3ccccc3)cc2)cc1)c1ccccc1 (stereo not drawn)
active: NCI/ADR-RES ovarian -38.6% | T-47D breast -51.9% | BT-549 breast -90.4% | MDA-MB-435 melanoma -77.2% | SW-620 colon -67.3% | MCF7 breast -57.7% | HCT-116 colon -92.4% | HCC-2998 colon -80.5% | KM12 colon -80.4%

COC(=O)[C@@H](C)C[C@H](Cc1ccccc1)NC(=O)c1nc([C@@H](C[C@H](C(C)C)N(C)C(=O)[C@@H](NC(=O)[C@H]2CC(=O)CCN2C)C(C)C)OC(C)=O)sc1C(C)C
inactive: NCI/ADR-RES ovarian 54.3% | T-47D breast 82.9% | SW-620 colon 24.2% | MCF7 breast 24.6% | HCC-2998 colon 24.6%
active: BT-549 breast -10.6% | MDA-MB-435 melanoma -43.4% | HCT-116 colon 5.82% | KM12 colon 6.01%

COc1ccc(/C=C\c2cc(OC)c(OC)c(OC)c2)c(NS(=O)(=O)c2ccc(F)cc2)c1O
active: NCI/ADR-RES ovarian 2.13% | MDA-MB-435 melanoma -34.9% | MCF7 breast 9.22% | HCT-116 colon 7.7% | KM12 colon 1.13%
inactive: T-47D breast 103% | BT-549 breast 24% | SW-620 colon 21.1% | HCC-2998 colon 14.9%

COc1ccc(C2=N[C@@H](Cc3ccccc3)C(=O)Nc3ccsc32)cc1
active: MDA-MB-435 melanoma -15.7%
inactive: NCI/ADR-RES ovarian 28.4% | T-47D breast 61.1% | BT-549 breast 51.7% | SW-620 colon 37.6% | MCF7 breast 24.1% | HCT-116 colon 27.5% | HCC-2998 colon 81.5% | KM12 colon 39.1%

O=C(CC1(O)C(=O)N(Cc2ccccc2)c2ccc(Br)cc21)c1ccc(C(=O)NCC2CCC3(CC2)OOC2(CCCCC2)OO3)cc1 (stereo not drawn)
active: NCI/ADR-RES ovarian -44.8% | T-47D breast -29.2% | MDA-MB-435 melanoma 4.94% | SW-620 colon -16.5% | KM12 colon -57.5%
inactive: BT-549 breast 33.9% | MCF7 breast 31.5% | HCT-116 colon 35.5% | HCC-2998 colon 102%

Cn1cccc1C1CC(=O)N(CCC[Se]C#N)C1=O (stereo not drawn)
inactive: T-47D breast 71.7% | SW-620 colon 56.7% | HCC-2998 colon 83.1% | KM12 colon 12.3%
active: NCI/ADR-RES ovarian -0.356% | BT-549 breast -93.5% | MDA-MB-435 melanoma -6.27% | MCF7 breast 9.04% | HCT-116 colon 2.78%

Cc1c2cc(Cl)c3ccccc3c2c[n+]2ccccc12
inactive: NCI/ADR-RES ovarian 87.2% | MDA-MB-435 melanoma 64.9% | SW-620 colon 50.7% | MCF7 breast 26.4% | HCT-116 colon 48.7% | HCC-2998 colon 15.3% | KM12 colon 39.7%
active: T-47D breast -27.4% | BT-549 breast -6.2%

O=[N+]([O-])c1ccc(OP(=O)(CCl)N(CCCl)CCCl)cc1 (stereo not drawn)
inactive: NCI/ADR-RES ovarian 101% | T-47D breast 93.8% | BT-549 breast 93.6% | MDA-MB-435 melanoma 104% | SW-620 colon 102% | MCF7 breast 92.5% | HCT-116 colon 97.9% | HCC-2998 colon 105% | KM12 colon 101%

OCc1ccc2c(c1)OCO2
inactive: NCI/ADR-RES ovarian 105% | T-47D breast 86.4% | BT-549 breast 106% | MDA-MB-435 melanoma 102% | SW-620 colon 102% | MCF7 breast 93% | HCT-116 colon 101% | HCC-2998 colon 102% | KM12 colon 103%
